S2 tox: cell viability loss in ATXN counter-screen. hit rate 0.49% among 400,000. S2 cells (HEK-293 line with an ATXN2-luciferase reporter) viability, CellTiter-Fluor protease fluorescence, 24 h. Potency, µM (titrated, usually from 56.7 µM), hits mostly cytotoxic. AID 651635; further: nearly all actives have a fitted effect of over 40% in size
ATXN2 expr inh: inhibitors of ATXN2 expression | Potency, µM (highest dose often 57 µM), most hits filed as inhibitors | AID 1745845 | hit rate 0.72% among 360,000 | HEK-293 ATXN2-luciferase reporter, luminescence, 24 h; further: nearly all actives have a fitted effect of over 55% in size
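qHTS (up to 57 uM final) was run with 24 h compound exposure of reporter cells at 37 °C. Each well was multiplexed: SteadyGlo luminescence measured ATXN2-luciferase expression after a fluorogenic Gly-Phe-AFC viability readout (25 uM final).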
mIDH1 inhibitor: blocks human mutant IDH1 R132H enzyme; IDH1-R132H enzyme, NADPH consumption, diaphorase/resazurin fluorescence; hit rate 0.093% among 390,000; Potency, µM (doses to about 76.6 µM), most hits filed as inhibitors; AID 602179; O75874; further: nearly all actives have a fitted effect of over 65% in size
Target sequence (O75874 whole entry R132H, stated change not applied): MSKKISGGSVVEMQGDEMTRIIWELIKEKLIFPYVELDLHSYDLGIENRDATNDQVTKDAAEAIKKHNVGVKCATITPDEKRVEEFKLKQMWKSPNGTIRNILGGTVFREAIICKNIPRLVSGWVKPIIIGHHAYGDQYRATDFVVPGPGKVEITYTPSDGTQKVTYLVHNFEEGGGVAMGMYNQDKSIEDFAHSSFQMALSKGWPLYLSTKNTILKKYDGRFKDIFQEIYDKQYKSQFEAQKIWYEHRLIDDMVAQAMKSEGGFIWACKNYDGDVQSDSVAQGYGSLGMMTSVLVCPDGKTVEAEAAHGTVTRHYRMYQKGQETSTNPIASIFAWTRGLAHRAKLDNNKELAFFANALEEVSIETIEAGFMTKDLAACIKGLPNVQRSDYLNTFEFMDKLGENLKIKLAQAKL
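IDH1-R132H (0.5 ug/mL dispensed) in pH 7.5 Tris buffer was preincubated 30 min with compound, then given a substrate mix of 0.016 mM NADPH and 2 mM alpha-KG for 80 min at room temperature; remaining NADPH was read by diaphorase/resazurin fluorescence.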
LDHA block: blocks human lactate dehydrogenase A | purified LDHA, NADH/diaphorase-resazurin fluorescence; stronger effect = lower value | activity change, % (values are at about 110 or 230 µM) | hit rate 0.15% among 480,000 | AID 1347041; in the data active means activity change below about -30%; inconclusive means mostly about -25% to -30%
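Remaining NADH was detected by diaphorase (0.133 mg/mL) converting 37 µM resazurin to fluorescent resorufin, read at 0 and 20 minutes. The preceding 5-minute room-temperature reaction used 2 nM LDHA, 0.2 mM sodium pyruvate and 0.06 mM NADH at pH 7.4.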
HepG2 viability: counter-screen for TGF-b inhibitors: cytotoxicity in HepG2 cells. AID 588856. Potency, µM (series often up to 46.1 µM), usual class: cytotoxic. hit rate 0.76% among 410,000. HepG2 CAGA-GFP viability, ATP luminescence, 18 h
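HepG2 CAGA-GFP cells (1000/well, DMEM with 1% FBS) received compound, then TGF-beta at 500 pg/mL final, and were incubated 18 hours at 37 degrees C. Viability was read by CellTiter-Glo luminescence. Media-only wells were set as complete cell-killing and DMSO as no toxicity.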
TGFb inhibitor: inhibitors of TGF-b signaling; HepG2 CAGA-GFP TGF-b/SMAD3 reporter, GFP fluorescence, 18 h; TGF-beta stimulated, 500 pg/mL final; Potency, µM (series often up to 46.1 µM), actives largely listed as inhibitors; hit rate 1.2% among 410,000; further: nearly all actives have a fitted effect of over 65% in size
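HEPG2 CAGA-GFP, 1000 cells/well; 2 h settle, 37 C; cpd via pin tool; TGF-b 500 pg/mL final; 18 h, 37 C; GFP imaging ex488/em500-530; %Activity normalised to -TGF-b and +DMSO controls; CRC fit, curve class.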
A number is an active result; n = inactive; u = inconclusive; x = not tested or not shown; ! = not confirmed by another sample; [ ] = another dose, or the depositor's remark. This is a sample that favours compounds with a hit; in the whole collection about 2.2% have one here. Unless noted, the call rests on the fitted dose curve; in most records, active means well fitted curve in the direction sought with a large enough effect; inconclusive means small, poorly fitted or top-dose-only effect, or another doubt; inactive means no such curve, though single readings can be large; an effect the other way counts as inactive or inconclusive.

SMILES | S2 tox | ATXN2 expr inh | mIDH1 inhibitor | LDHA block | HepG2 viability | TGFb inhibitor
O=C(CCl)Nc1nccs1 | u | x | n | n | 11µM | 11µM
O=C(c1ccc(C(F)(F)F)cc1)C1CCCN(Cc2ccncc2)C1 (stereo not drawn) | x | n | n | n | n | n
O=C(CNC12CC3CC(CC(C3)C1)C2)c1ccc(Cl)cc1 | x | x | x | -81 | x | x
OC(Cn1c2ccccc2c2ccccc21)C[n+]1cccc2ccccc21 (stereo not drawn) | 22µM | u | n | n | n | u
c1cc2c(c(N3CCNCC3)c1)OCCO2 | n | n | x | x | x | x
C[CH2][Hg][S]c1ccccc1C(=O)O | 4.5µM | 6.3µM | n | n | 2.5µM | 4.5µM
N#Cc1ccc(Cn2cc(C=O)c3ccccc32)cc1 | n | u | n | n | n | 1.4µM
COc1cc(NC(=O)c2cccc3c(-c4cccnc4)coc23)cc(OC)c1OC | u | 11µM | x | n | n | n
O=[N+]([O-])c1cccc(CCl)c1 | n | n | n | n | n | n
CC1=C(C(=O)O)N2C(=O)C(NC(=O)Cc3ccccc3)C2SC1 (stereo not drawn) | u | n | n | n | n | n
COc1ccc(CNC(=O)C2CCN(C(=O)c3cnn(-c4ccccc4)c3-n3cccc3)CC2)cc1 | n | n | n | n | n | u
Cc1ccc(C(C)C)c(OCC#CCN2CCCC2)c1 | u | x | n | n | n | n
O=C1NC(=O)C(=Cc2ccccc2OCCOc2ccc([N+](=O)[O-])cc2)C(=O)N1 | n | n | n | -81 | n | n
COc1cc2nc(CN3CC=C(c4ccccc4)CC3)[nH]c(=O)c2cc1OC | n | 1µM | n | n | n | u
Cc1ccc(NC(=O)C2CCN(C(=O)c3cnn(-c4ccccc4)c3-n3cccc3)CC2)cc1Cl | u | u | n | n | n | 14µM
CN(C)c1ccc(/C=C/c2cc[n+](C)c3ccccc23)cc1 | 6µM | u | n | n | n | 7.1µM
CCCCn1nnnc1C(c1ccc(OC)cc1)N1CCC2(CC1)C(=O)NCN2c1ccccc1 (stereo not drawn) | u | n | x | n | n | u
Cc1cccc(-n2c(/C=C/c3ccccn3)nc3ccccc3c2=O)c1 | u | n | n | n | n | n
Cc1ccc(S(=O)(=O)N(C)C[C@H]2Oc3cc(Br)ccc3S(=O)(=O)N([C@H](C)CO)C[C@H]2C)cc1 | u | u | n | n | n | u
CC(C)n1c(O)c(C2c3cc(Cl)ccc3Oc3[nH]c(=O)n(C(C)C)c(=O)c32)c(=O)[nH]c1=O (stereo not drawn) | 11µM | 4µM | n | n | 14µM | 6.3µM
O=Cc1cn(Cc2cccc([N+](=O)[O-])c2)c2ccccc12 | u | 0.45µM | n | n | n | 0.71µM
Nc1nonc1C(=O)N/N=C/c1ccc([N+](=O)[O-])o1 | n | n[11.3 µM] | n | n | n | 16µM
O=C1NC(=O)C(=Cc2ccc(Oc3ccc([N+](=O)[O-])cc3)cc2)C(=O)N1 | n | n | n | -33 | n | n
Cc1cc(C(=O)Cn2nnc(-c3ccc(Cl)cc3)n2)c(C)n1-c1ccccc1 | n | n | n | n | n | u
CCc1ccc(N2C(=O)NC(=O)C3(Cc4cc(C)ccc4N(C)C3)C2=O)cc1 (stereo not drawn) | x | x | x | n | x | x
SMILES | S2 tox | ATXN2 expr inh | mIDH1 inhibitor | LDHA block | HepG2 viability | TGFb inhibitor
COC(=O)C1=C(c2ccc(S(C)(=O)=O)cc2)C[C@@H]2CC[C@H]1N2C(=O)NCCO | n | n | n | n | n | n
C[C@]12CCC3C(CC[C@H]4C[C@@H](O)[C@H](O)C[C@]34C)C1CC[C@@H]2O (stereo partly drawn) | n | n | n | n | n | n
Cc1ccc(NC(=O)Nc2cc3c(cc2N2CCCCC2)n(C)c(=O)n3C)cc1Cl | n | n | 28µM | n | n | u
O=C1NCN(c2ccccc2)C12CCN(C(CCc1ccccc1)c1nnnn1C1CCCC1)CC2 (stereo not drawn) | 32µM | u | x | n | n | 11µM
Oc1ccc(-[n+]2c(-c3ccccc3)cc(-c3ccccc3)cc2-c2ccccc2)cc1 | u | 13µM | n | n | n | u
Cc1ccc(/C=C2\C(=O)NC(=S)N(c3ccccc3F)C2=O)s1 | u | 32µM | n | -33 | n | u
C[C@@H]1O[C@@H](O[C@@H]2C=C3CC[C@@H]4C(CC[C@]5(C)[C@@H](c6ccc(=O)oc6)CC[C@]45O)[C@@]3(C)CC2)[C@H](O)[C@H](O)[C@H]1O (stereo partly drawn) | u | n | n | n | n | 0.28µM
O=C1NCN(c2ccccc2)C12CCN(C(c1ccccc1OC(F)(F)F)c1nnnn1-c1ccc3c(c1)OCCO3)CC2 (stereo not drawn) | 22µM | n | x | n | n | u
CC1=C(O)C(=O)C=C2C1=CC=C1[C@@]2(C)CC[C@@]2(C)[C@@H]3C[C@](C)(C(=O)O)CC[C@]3(C)CC[C@]12C | x | 2.4µM | x | x | x | x
CC(C)[C@H]1C(=O)O[C@H](C(C)C)C(=O)N(C)[C@@H](C(C)C)C(=O)O[C@H](C(C)C)C(=O)N(C)[C@@H](C(C)C)C(=O)O[C@H](C(C)C)C(=O)N1C | 10µM | 7.9µM | n | n | n | 5.6µM
CC(N)Cc1c[nH]c2ccccc12 (stereo not drawn) | x | x | x | n | x | x
CN1CCC(N(C)c2nc(-c3ccccc3)nc3ccccc23)CC1 | n | u | n | n | n | n
O=C1NCN(c2ccccc2)C12CCN(C(CCc1ccccc1)c1nnnn1C1CCCCC1)CC2 (stereo not drawn) | u | u | x | n | n | 13µM
Cc1cc(OCc2nn[nH]n2)c2c3c(c(=O)oc2c1)CCC3 | u | n | n | n | n | n
COc1ccc(-n2nnnc2C(c2ccccc2)N2CCC3(CC2)C(=O)NCN3c2ccccc2)cc1 (stereo not drawn) | u | n | x | n | n | u
C[N+](C)(C)CC1CCCC(C[N+](C)(C)C)C1=O (stereo not drawn) | u | u | n | -41 | n | 13µM
CN(C)CCOC(=O)Cc1ccccc1 | x | x | x | n | x | x
COC(=O)C1=C(c2ccc(F)cc2OCc2ccccc2)C[C@@H]2CC[C@H]1N2C(=O)NCc1ccc(OC)cc1 | u | u | n | n | n | n
C#CCCC[C@@H]1OC(=O)CNC(=O)C([C@@H](C)CC)NC(=O)[C@@H]2CCCN2C(=O)C([C@@H](C)CC)OC(=O)[C@H](Cc2ccccc2)N(C)C(=O)[C@H](C(C)C)NC(=O)C1(C)C (stereo partly drawn) | u | u | x | n | n | u
Clc1ccc(COC(Cn2ccnc2)c2ccc(Cl)cc2Cl)c(Cl)c1 (stereo not drawn) | u | u | u | n | 16µM! | u
CCOc1ccc(N2C(=O)CC(=O)NC2=O)cc1 | u | n | n | n | n | n

Screening results from PubChem BioAssay.
